In article PMC7862700, “An all-to-all approach to the identification of sequence-specific readers for epigenetic DNA modifications on cytosine” one finds binding signal data, which are given here for 1 sequence.

Common to all, as to test: DAPPL (digital affinity profiling via proximity ligation, sequencing); 10 mM Tris-HCl pH 7.5, 50 mM NaCl, 1 mM DTT, 4% glycerol, room temperature, 30 min; GST-TFs on glutathione beads, 16-mer random dsDNA library, 0.1% formaldehyde crosslink after washing; high values mean tight binding
For one experiment, the target named is T1, FEV (Homo sapiens, UniProt Q99581 1-238).
T1 sequence: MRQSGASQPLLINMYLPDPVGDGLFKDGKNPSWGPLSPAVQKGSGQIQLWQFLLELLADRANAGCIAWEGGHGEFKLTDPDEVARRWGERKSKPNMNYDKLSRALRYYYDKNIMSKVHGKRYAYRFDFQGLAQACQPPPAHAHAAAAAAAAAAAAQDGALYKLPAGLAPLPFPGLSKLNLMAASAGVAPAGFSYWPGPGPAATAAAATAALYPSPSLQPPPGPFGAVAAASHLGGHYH
As to conditions: protein: recombinant; tags: N-terminal GST; dsDNA, one strand shown. In a few lines:
(§1)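 Beads coated with glutathione captured GST-fused human transcription factors that had been expressed in yeast, and the factors were then given DNA barcodes and pooled with a tag-only sample. The pools were incubated with 200 nmole of a random double-stranded 16-mer DNA library in Tris/NaCl/DTT/glycerol buffer for 30 min at room temperature, washed, crosslinked with 0.1% formaldehyde and proximity-ligated with BsaI/T4 ligase at 37 °C for 1 h. PCR amplification and Illumina NextSeq500 sequencing came last. Binding signal is each hexamer's read frequency for a factor divided by its frequency for the tag-only sample.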

Another experiment has as its target ETV5 (Homo sapiens, UniProt P41161 1-510). Particulars: protein: recombinant; tags: N-terminal GST; dsDNA, one strand shown. In a few lines:
as §1

Another experiment concerns the target HSF1 (Homo sapiens, UniProt Q00613 1-529). Particulars: protein: recombinant; tags: N-terminal GST; chain copies: 3; dsDNA, one strand shown. The method in brief: as §1
A further experiment addresses T2, SPIC (Homo sapiens, UniProt Q8N5J4 1-248).
T2 sequence: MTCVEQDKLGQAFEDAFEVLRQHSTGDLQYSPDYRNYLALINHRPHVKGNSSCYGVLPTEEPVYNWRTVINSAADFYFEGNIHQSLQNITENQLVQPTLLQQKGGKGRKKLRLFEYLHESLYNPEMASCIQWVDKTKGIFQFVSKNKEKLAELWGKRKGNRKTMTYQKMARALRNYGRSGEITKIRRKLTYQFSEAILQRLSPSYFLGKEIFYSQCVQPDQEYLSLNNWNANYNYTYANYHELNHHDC
As to conditions: protein: recombinant; tags: N-terminal GST; dsDNA, one strand shown. The method in brief: as §1

The next experiment addresses ELF4 (Homo sapiens, UniProt Q99607 1-663). Particulars: protein: recombinant; tags: N-terminal GST; dsDNA, one strand shown. In a few lines:
as §1

The next experiment has as its target T3, ELK4 (Homo sapiens, UniProt P28324-2 1-405).
T3 sequence: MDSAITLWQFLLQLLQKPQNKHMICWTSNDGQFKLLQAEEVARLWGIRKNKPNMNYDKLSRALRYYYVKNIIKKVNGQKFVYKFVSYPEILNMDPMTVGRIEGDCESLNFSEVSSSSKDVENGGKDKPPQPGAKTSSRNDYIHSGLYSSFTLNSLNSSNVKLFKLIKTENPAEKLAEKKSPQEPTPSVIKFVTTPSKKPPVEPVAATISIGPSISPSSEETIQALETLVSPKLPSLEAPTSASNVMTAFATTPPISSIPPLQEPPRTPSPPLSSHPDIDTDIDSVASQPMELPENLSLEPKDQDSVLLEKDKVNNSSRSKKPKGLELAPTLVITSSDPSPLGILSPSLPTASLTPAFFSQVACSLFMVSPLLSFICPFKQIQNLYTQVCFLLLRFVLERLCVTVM
Particulars: protein: recombinant; tags: N-terminal GST; dsDNA, one strand shown. In a few lines:
as §1

In the next experiment the target is T4, ETV2 (Homo sapiens, UniProt O00321 1-342).
T4 sequence: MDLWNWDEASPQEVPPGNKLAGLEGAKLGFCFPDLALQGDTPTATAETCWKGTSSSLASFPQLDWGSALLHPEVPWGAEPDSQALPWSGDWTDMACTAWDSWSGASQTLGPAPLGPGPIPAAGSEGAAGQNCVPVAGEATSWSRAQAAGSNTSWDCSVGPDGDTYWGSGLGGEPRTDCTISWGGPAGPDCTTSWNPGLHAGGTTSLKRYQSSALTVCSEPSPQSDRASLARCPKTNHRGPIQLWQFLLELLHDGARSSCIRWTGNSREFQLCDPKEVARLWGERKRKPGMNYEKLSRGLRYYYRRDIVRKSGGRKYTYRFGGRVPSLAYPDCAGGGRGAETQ
Particulars: protein: recombinant; tags: N-terminal GST; dsDNA, one strand shown. In a few lines: as §1

The target in a further experiment is T5, ELF3 (Homo sapiens, UniProt P78545 1-371).
T5 sequence: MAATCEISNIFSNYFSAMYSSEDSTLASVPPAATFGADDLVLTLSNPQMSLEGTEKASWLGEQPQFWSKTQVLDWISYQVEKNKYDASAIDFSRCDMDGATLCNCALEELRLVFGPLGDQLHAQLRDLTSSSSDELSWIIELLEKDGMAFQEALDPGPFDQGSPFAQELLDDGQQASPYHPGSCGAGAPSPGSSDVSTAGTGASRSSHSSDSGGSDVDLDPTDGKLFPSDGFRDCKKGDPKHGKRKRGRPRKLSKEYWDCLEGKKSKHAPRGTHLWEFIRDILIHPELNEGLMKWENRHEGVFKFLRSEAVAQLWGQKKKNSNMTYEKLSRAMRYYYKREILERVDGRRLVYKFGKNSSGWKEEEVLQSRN
As to conditions: protein: recombinant; tags: N-terminal GST; dsDNA, one strand shown. In a few lines:
as §1

A further experiment addresses CRX (Homo sapiens, UniProt O43186 1-299). As to conditions: protein: recombinant; tags: N-terminal GST; dsDNA, one strand shown. The method in brief: as §1
Another experiment concerns the target ETV1 (Homo sapiens, UniProt P50549 1-477). Particulars: protein: recombinant; tags: N-terminal GST; dsDNA, one strand shown. In a few lines:
as §1

For another experiment, the target named is T6, ERF (Homo sapiens, UniProt P50548 1-548).
T6 sequence: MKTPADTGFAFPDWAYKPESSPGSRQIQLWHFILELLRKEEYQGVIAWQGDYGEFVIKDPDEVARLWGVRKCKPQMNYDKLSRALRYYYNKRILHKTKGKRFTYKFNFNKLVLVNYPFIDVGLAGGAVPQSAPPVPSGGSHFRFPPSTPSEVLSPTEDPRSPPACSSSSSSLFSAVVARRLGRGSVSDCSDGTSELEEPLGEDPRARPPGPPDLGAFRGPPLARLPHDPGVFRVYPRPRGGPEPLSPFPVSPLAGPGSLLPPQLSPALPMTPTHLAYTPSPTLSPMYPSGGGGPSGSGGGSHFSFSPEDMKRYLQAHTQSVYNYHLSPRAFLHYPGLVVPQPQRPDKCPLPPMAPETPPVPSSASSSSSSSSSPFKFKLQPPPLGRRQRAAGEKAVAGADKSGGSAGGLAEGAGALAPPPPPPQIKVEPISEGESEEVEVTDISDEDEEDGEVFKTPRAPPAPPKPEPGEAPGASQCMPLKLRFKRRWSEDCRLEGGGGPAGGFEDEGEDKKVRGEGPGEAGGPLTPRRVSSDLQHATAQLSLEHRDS
Particulars: protein: recombinant; tags: N-terminal GST; dsDNA, one strand shown. The method in brief:
as §1

A further experiment deals with T7, ETV3L (Homo sapiens, UniProt Q6ZN32 1-361).
T7 sequence: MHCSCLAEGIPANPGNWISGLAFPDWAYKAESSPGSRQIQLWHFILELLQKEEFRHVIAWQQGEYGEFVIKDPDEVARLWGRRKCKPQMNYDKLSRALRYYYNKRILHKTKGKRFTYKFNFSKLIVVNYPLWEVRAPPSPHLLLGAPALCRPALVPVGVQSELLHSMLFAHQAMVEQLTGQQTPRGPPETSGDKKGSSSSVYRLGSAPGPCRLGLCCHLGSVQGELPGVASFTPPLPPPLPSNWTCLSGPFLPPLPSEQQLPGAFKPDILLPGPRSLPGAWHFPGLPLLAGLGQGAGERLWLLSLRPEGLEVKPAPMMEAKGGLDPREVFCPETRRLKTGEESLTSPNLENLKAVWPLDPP
As to conditions: protein: recombinant; tags: N-terminal GST; dsDNA, one strand shown. In a few lines:
as §1

The next experiment has as its target T8, ETS2 (Homo sapiens, UniProt P15036 1-469).
T8 sequence: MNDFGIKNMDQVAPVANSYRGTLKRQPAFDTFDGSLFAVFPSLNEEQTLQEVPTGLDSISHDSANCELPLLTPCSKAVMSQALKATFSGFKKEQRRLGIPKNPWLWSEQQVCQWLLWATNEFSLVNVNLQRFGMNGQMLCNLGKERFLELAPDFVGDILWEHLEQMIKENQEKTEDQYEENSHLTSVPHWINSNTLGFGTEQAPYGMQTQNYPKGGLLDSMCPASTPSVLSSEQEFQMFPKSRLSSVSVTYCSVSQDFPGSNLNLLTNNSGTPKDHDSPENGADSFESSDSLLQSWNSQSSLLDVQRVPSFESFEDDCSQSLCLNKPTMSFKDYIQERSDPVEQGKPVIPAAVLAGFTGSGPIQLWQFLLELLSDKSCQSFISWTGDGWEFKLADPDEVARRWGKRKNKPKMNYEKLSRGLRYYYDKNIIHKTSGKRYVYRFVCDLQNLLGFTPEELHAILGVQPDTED
As to conditions: protein: recombinant; tags: N-terminal GST; dsDNA, one strand shown. The method in brief:
as §1

Another experiment deals with T9, SPDEF (Homo sapiens, UniProt O95238 1-335).
T9 sequence: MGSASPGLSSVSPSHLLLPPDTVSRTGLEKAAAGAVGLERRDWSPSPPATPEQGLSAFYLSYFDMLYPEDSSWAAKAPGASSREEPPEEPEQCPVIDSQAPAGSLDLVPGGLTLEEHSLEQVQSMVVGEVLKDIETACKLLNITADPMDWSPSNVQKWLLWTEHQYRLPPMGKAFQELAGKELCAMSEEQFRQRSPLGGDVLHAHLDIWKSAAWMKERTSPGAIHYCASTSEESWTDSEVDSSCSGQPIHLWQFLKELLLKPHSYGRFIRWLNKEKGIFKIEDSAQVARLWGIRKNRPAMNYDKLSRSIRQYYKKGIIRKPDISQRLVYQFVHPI
As to conditions: protein: recombinant; tags: N-terminal GST; dsDNA, one strand shown. In a few lines:
as §1

A further experiment has as its target T10, ETV7 (Homo sapiens, UniProt Q9Y603 1-341).
T10 sequence: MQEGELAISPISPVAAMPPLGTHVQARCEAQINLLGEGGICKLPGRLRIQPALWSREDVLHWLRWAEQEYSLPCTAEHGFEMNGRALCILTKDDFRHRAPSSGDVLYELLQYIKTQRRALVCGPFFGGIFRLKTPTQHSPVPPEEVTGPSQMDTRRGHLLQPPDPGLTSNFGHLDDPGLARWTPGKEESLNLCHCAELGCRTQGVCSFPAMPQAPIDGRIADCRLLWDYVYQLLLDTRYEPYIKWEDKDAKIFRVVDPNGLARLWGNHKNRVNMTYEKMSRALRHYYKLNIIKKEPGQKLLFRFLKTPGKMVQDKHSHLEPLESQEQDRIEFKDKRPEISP
As to conditions: protein: recombinant; tags: N-terminal GST; dsDNA, one strand shown. The method in brief:
as §1

Another experiment concerns the target T11, ELF5 (Homo sapiens, UniProt Q9UKW6-2 1-255).
T11 sequence: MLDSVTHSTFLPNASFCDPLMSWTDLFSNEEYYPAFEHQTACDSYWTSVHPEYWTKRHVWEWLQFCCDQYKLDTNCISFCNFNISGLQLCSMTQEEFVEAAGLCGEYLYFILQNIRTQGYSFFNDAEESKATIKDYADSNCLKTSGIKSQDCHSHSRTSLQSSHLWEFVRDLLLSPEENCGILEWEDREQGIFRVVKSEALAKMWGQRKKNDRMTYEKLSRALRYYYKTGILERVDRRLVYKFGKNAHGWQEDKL
As to conditions: protein: recombinant; tags: N-terminal GST; dsDNA, one strand shown. In a few lines:
as §1

The target of the next experiment is T12, ETV3 (Homo sapiens, UniProt P41162-2 1-143).
T12 sequence: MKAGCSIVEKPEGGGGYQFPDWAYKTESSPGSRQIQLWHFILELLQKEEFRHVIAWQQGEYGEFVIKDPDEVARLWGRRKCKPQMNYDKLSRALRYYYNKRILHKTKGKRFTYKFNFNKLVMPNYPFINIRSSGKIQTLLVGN
As to conditions: protein: recombinant; tags: N-terminal GST; dsDNA, one strand shown. The method in brief: as §1

The target in a further experiment is ETV6 (Homo sapiens, UniProt P41212 1-452). As to conditions: protein: recombinant; tags: N-terminal GST; dsDNA, one strand shown. In a few lines: as §1
Sequence of ETV6 (P41212 whole entry): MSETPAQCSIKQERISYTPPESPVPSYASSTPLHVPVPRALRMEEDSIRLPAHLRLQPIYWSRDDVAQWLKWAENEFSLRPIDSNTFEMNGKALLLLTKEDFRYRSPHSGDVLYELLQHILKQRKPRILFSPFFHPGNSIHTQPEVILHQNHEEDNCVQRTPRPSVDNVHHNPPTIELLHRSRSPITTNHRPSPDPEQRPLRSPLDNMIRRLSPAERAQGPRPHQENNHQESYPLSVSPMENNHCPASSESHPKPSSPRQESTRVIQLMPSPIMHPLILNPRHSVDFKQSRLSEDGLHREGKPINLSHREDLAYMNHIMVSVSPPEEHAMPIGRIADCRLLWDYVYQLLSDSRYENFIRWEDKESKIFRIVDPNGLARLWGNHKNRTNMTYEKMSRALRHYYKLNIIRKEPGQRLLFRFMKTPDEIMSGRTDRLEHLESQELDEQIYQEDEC

Sequence of CRX (O43186 whole entry): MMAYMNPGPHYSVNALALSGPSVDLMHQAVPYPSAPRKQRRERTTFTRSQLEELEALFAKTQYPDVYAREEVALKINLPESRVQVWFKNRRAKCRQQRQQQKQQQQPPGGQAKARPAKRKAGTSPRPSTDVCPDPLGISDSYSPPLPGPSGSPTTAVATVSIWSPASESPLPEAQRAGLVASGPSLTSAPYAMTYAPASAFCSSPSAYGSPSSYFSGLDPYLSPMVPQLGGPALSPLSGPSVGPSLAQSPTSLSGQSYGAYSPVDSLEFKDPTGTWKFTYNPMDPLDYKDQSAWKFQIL
Sequence of ELF4 (Q99607 whole entry): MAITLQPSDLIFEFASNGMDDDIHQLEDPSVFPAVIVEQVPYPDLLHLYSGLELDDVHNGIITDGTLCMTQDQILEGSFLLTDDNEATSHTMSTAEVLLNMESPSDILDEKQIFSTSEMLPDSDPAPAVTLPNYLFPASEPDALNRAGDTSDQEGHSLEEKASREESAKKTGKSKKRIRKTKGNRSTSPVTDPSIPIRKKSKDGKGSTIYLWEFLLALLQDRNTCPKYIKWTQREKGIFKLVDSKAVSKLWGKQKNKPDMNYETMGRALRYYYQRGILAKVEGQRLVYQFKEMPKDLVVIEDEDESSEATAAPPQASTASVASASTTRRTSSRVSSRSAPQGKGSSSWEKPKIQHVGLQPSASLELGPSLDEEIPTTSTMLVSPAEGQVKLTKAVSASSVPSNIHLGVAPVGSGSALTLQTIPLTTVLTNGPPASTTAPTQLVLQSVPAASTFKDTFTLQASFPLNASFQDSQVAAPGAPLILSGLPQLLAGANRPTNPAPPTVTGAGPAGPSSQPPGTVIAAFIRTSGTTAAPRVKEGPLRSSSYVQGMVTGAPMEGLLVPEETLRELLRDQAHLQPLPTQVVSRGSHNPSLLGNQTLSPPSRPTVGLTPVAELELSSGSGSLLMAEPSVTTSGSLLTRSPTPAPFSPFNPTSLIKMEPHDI
Sequence of HSF1 (Q00613 whole entry): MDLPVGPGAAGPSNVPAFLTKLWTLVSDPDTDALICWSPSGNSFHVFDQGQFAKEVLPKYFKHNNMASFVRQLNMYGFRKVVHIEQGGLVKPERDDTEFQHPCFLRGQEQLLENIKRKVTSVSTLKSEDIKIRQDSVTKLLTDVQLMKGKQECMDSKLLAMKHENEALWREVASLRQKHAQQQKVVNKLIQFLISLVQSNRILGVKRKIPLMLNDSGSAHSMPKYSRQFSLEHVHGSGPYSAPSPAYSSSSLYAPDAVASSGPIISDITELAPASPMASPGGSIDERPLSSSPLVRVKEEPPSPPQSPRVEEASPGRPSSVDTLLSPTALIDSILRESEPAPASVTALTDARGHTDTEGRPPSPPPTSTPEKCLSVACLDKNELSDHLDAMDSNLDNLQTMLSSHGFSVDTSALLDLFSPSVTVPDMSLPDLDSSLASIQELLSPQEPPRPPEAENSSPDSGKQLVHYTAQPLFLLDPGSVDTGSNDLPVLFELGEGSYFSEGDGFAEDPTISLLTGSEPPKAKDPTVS
Sequence of ETV5 (P41161 whole entry): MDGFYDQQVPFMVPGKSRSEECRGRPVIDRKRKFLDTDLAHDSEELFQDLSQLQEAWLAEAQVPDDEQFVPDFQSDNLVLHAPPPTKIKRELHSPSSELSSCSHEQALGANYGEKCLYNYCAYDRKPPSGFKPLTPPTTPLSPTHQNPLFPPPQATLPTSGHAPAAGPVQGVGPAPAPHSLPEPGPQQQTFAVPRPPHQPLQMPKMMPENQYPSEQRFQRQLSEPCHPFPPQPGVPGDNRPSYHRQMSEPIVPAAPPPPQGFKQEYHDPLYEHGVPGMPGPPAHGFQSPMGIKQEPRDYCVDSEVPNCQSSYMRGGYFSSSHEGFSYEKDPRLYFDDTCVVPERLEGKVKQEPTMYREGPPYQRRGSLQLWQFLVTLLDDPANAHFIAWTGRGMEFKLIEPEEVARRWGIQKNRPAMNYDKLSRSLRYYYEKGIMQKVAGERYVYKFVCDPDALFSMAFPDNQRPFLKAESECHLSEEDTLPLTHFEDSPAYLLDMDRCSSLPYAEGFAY
Sequence of ETV1 (P50549 whole entry): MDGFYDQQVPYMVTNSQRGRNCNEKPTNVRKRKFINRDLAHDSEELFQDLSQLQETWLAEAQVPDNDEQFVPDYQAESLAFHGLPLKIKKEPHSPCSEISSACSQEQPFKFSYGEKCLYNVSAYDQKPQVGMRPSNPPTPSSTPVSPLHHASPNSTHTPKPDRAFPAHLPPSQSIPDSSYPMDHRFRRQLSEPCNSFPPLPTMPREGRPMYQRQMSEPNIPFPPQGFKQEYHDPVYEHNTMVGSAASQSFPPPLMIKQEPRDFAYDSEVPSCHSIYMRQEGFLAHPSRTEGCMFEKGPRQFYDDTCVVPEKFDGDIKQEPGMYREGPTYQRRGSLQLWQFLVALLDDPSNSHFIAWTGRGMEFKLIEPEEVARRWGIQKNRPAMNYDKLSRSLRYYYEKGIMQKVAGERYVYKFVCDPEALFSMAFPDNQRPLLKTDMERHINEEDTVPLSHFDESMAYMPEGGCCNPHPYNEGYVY

As for GGCTCA, the binding signal is 1.22 fold enrichment (6-mer frequency, TF over GST control) with FEV; 1.22 fold enrichment (6-mer frequency, TF over GST control) with ETV5; 1.27 fold enrichment (6-mer frequency, TF over GST control) with HSF1; 1.28 fold enrichment (6-mer frequency, TF over GST control) in the experiment with SPIC; 1.3 fold enrichment (6-mer frequency, TF over GST control) in the experiment with ELF4; 1.15 fold enrichment (6-mer frequency, TF over GST control) in the experiment with ELK4. For the same sequence, the binding signal with ETV2 was 1.13 fold enrichment (6-mer frequency, TF over GST control); with ELF3, 1.28 fold enrichment (6-mer frequency, TF over GST control); with CRX, 1.53 fold enrichment (6-mer frequency, TF over GST control); with ETV1, 1.18 fold enrichment (6-mer frequency, TF over GST control); with ERF it was 1.3 fold enrichment (6-mer frequency, TF over GST control); in the experiment with ETV3L, 1.33 fold enrichment (6-mer frequency, TF over GST control). The binding signal with ETS2 is 1.19 fold enrichment (6-mer frequency, TF over GST control); with SPDEF, 1.15 fold enrichment (6-mer frequency, TF over GST control); with ETV7, 1.15 fold enrichment (6-mer frequency, TF over GST control); in the experiment with ELF5, 1.14 fold enrichment (6-mer frequency, TF over GST control); with ETV3, 1.23 fold enrichment (6-mer frequency, TF over GST control); with ETV6, 1.26 fold enrichment (6-mer frequency, TF over GST control).
